In the supplement of paper PMC6555819:

Each sequence was assayed on RARb:RXRa (NR concentration 270 nM, RXRa partner concentration 90 nM) (assay: PBM binding z-score (relative to random genomic background probes); higher = stronger binding; sequences stand for … in GC…GCGATTGACAGCGTAGAATGAAGG).
Procedure, shortened: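 Antibodies against each partner of ligand-free nuclear receptor dimers (one per run) detected binding on custom Agilent 4×180K protein-binding microarrays after 1 h incubation. The double-stranded probes had 34-nt variable regions carrying direct-repeat seeds, single-nucleotide variants, half-site ablations and random human genomic background sequences. Binding z-scores, from regression-normalized fluorescence, use the random background probes as reference.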
In the case of TCTTGTAGGTCAGCAGGTTAAGAAAGCTGGCCAA, the PBM binding z-score is reported as 3.91. Sequence TAGCCTAGGTCATTCAGGGCCCAGTATAGAAAGC has a PBM binding z-score of 3.54. For AATATAGGGTCACTAGGCCAGAGTAGGTACGAAT, the PBM binding z-score was 4.11. CCTCCGAGGACAACAGGAGGTCAGAGCTGCCAGA was tested, and the PBM binding z-score was 2.88. In the case of CCTAGCTGGTCAAGGTCACACACGCTATAGGTAC, the PBM binding z-score is reported as 3.99. For ATCGAAAGGTCGTCAGGTGAGTATACAGAAAGGC, the PBM binding z-score was 3.84. Sequence ATCGAAAGGTCGTGAGGTGAATATACAGAAAGGC has a PBM binding z-score of 4.12. TGAATGAGGTTATAAGAGCAGGGAACGTTGCAAA was tested, and the PBM binding z-score was 1.29. CCTAGTTGGCCAGGAGGTCACACACCGGATATGA showed a PBM binding z-score of 3.41. AGTCAAAGTTCACTAGGTAACGTCAGATTCAGCT was tested, and the PBM binding z-score was 4.88. AGAACGAGGGCACGCTGAGTAGATAGCAGAGTAG gave a PBM binding z-score of 2.4. TCAGACAGGTGATGGTAACTCAGGTACGCAGTCG gave a PBM binding z-score of 0.566. CCTCGGAGGACAAGAGGAGGTCAGAGCTGCCAGA showed a PBM binding z-score of 2.54. Work on ATATGTAGGTTATCGGGTAATTCAGTTTGCGCAT yielded a PBM binding z-score of 1.02. GCTATTAGTTGAAAGCGCAACCGAATGATTCTCG gave a PBM binding z-score of -0.343. With CGGCAAAGTTCAAGGTAACGTAACAGAAAGCAGC the PBM binding z-score was 5.04. With ATACCAAGGTGATCGTGAGGTTGTTGATACTAAC the PBM binding z-score was 0.63. Work on ACAGACAGGTGAGTGAAGGTACCTCAGCTGGACG yielded a PBM binding z-score of 0.213. Sequence GGAACGACGGCATTCGAGTTGATAGCATGGCGAT has a PBM binding z-score of -1.24. With TCGCGTAGGTTACCAATGGGGCATTCAGCTTTCT the PBM binding z-score was 1.05. In the case of TTACCAAGGTAAGCTGAGGTCGTTGATCCAACTC, the PBM binding z-score is reported as 0.571. CCTACTGGGCCACGAAAGGTCAGTGATTCAGTGA gave a PBM binding z-score of 3.81. GCTTCTAGATCAAGGTTAAGAAAGACTAAGCTAA gave a PBM binding z-score of 0.841. ACGATTAGTTGAGACGAGGGCAACCGATAGGTTG was tested, and the PBM binding z-score was 0.555. ATATGTAGGTGAGCTGGGGTCATTCAGACTAGGC gave a PBM binding z-score of 3.08. For CCTAGTTGGTCAGGAGGTCTCACACCGGATATGA, the PBM binding z-score was 0.838. CTCGAAAGGTCGTGCTCAGGTGAGGATACCAAAC gave a PBM binding z-score of 3.94. In the case of CCGGCTGGGGCAAGGTTACCATAACGCACAGCCA, the PBM binding z-score is reported as 1.64. Sequence CCGACTGGGGCATAAGGTTACCATAAGCCAGCCC has a PBM binding z-score of 1.66. GCGACTGGGGCACAGCAGGTTACCATAAGGTTGG gave a PBM binding z-score of 0.997. AGTCAAAGTTAAGGACGAGGTAACGTAAAGCACG was tested, and the PBM binding z-score was 0.889. In the case of CGTCCAAGGTCAACGTCAGTGAAAGAGACTCGAA, the PBM binding z-score is reported as 5.37. In the case of ACAGACAGGTGAGTGAATGTAACTCAGCTGGACG, the PBM binding z-score is reported as 0.384. With GCTGCTAGGTCAACTGATGGTCAGATAAAGCTCG the PBM binding z-score was 4.22. TGAATGAGGTTATAGGATCAGGGAACGTTGCAAA showed a PBM binding z-score of 1.48. With TAGTCTAGGTCATTGGGCCAGTATAGTACGCATC the PBM binding z-score was 3.81. For CCAACTGGGCCAAAGGTCATTGATTCCAATGCTC, the PBM binding z-score was 4.35. AGCCAAAGTTCATCTAGGTAACGTAAGATATGCT gave a PBM binding z-score of 4.94. Work on TCATATAGGTCATACAGGTGAAAGTCGGCATCTA yielded a PBM binding z-score of 4.2.
